Assay outcomes as filed in PubChem BioAssay.
hcGAS lum – Primary biochemical luminescence assay for human cyclic GMP-AMP synthase inhibitors; Q8N884; recombinant h-cGAS, ATP depletion, Kinase-Glo luminescence; inhibition, % at 12.5 µM; 290,000 compounds, 0.081% hits; AID 1259398, 2018;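 further: 0% = vehicle reaction and 100% = reaction without DNA for no activity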
Target sequence (Q8N884 whole entry, looked up): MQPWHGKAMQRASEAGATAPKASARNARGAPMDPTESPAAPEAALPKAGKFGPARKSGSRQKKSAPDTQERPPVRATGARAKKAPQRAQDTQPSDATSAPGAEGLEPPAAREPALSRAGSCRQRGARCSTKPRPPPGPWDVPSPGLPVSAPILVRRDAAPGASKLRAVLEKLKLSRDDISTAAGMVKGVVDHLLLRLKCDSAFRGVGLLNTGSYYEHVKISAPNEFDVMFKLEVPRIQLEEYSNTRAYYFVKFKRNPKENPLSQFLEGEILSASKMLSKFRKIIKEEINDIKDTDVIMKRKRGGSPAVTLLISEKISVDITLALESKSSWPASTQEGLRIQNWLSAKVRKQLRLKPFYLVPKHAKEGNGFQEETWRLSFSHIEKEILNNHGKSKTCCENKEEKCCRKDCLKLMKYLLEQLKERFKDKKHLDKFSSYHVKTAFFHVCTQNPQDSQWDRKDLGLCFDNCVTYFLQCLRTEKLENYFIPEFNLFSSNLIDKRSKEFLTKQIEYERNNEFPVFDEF
NPYLR7 ag – agonists of mosquito NPYLR7 receptor, primary screen, cell-based, Aedes aegypti, calcium fluorescence, mosquito biting behavior. Aedes aegypti neuropeptide Y-like receptor 7 (NPYLR7). HEK293T NPYLR7/Galpha15, GCaMP6s calcium fluorescence. activation, % at 10 µM. 270,000 compounds, 0.15% hits; in the data active means activation above about 40%;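 further: 0% = vehicle and 100% = reference agonist at the receptor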
mcGAS lum – cyclic GMP-AMP synthase inhibitors, mouse, primary biochemical chemiluminescence | Q8C6L5 | recombinant cGAS, Kinase-Glo ATP depletion luminescence | inhibition, % at 12.5 µM | 160,000 compounds, 0.15% hits;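 further: 0% = negative control wells and 100% = reference inhibitor with no enzyme activity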
* hit, by the source's call; x = no result shown; + = active, no number; ! = not confirmed by another sample. An excerpt weighted towards active compounds, which were near 0.28% of everything screened. Unless noted, no stated cut-off is given here; in the data, active means inhibition above about 40%; inactive means the rest.

SMILES	hcGAS lum	NPYLR7 ag	mcGAS lum
CCOc1ccc(CC(=O)Oc2coc(CSc3nccc(C)n3)cc2=O)cc1	0	-1	59*
COc1ccc(/C=C2\SC(=S)N(C(C)C(=O)O)C2=O)cc1OC (stereo unspecified)	-1	-3	-7
O=C(CCn1c(Cc2c(Cl)cccc2Cl)nc2ccccc21)NCCN1CCCC1	46*	x	0
Cc1nc2n(n1)C(=O)C(C(c1ccccc1Cl)N1CCC3(CC1)OCCO3)S2 (stereo unspecified)	-8	0	-8
O=C1/C(=C/c2cc3cc(Br)ccc3o2)Oc2c1ccc(O)c2CN1CCN(CCO)CC1	-2	72*	-3
Cc1ccc(C(=O)NN2C(=O)C3C4C=CC(C5CC45)C3C2=O)cc1 (stereo unspecified)	-6	9	-7
CC(N)=C(C#N)C(=O)Cn1cc(C(F)(F)F)cc(Cl)c1=O	-4	14	x
C=CCC(C)(C)CN1CCCC(CNC(C)=O)C1 (stereo unspecified)	-3	7	-10
O=c1[nH]c2c(Cl)c(Cl)c(Cl)cc2o1	49*	-6	82*
CCc1ccc(CN(C)Cc2snnc2C)nc1	-6	-3	-15
COc1ccc(NC(=O)N(Cc2cccn2Cc2ccccc2Cl)C2CCCCC2)cc1	-9	13	-6
Nc1ccc2nc(-c3ccc4nc[nH]c4c3)[nH]c2c1	-4	11	-3
CCN(CC)CC(=O)N1N=C(c2ccc(Cl)cc2)CC1c1ccco1 (stereo unspecified)	5	-2	-3
COc1cc(/C=C2\Oc3c(ccc4c3CN(CC3CCCO3)CO4)C2=O)cc(OC)c1OC (stereo unspecified)	2	74*	2
O=c1c2ccccc2nc2ccc(Cl)nn12	-7	3	x
O=C1C2C3C=CC(CC3)C2C(=O)N1/N=C\c1cc([N+](=O)[O-])c(O)cc1O (stereo unspecified)	0	-10	66*
O=C(c1c(C(F)(F)F)ccc(Cl)c1F)N1CCN(c2nccc(-c3cccc(C(F)(F)F)c3)n2)CC1	-2	-10	0
Clc1ccc(C2=Nc3ncnn3C(c3ccc(Cl)cc3)C2)cc1 (stereo unspecified)	-7	8	x
CCNC(=O)C1CN(C(=O)C(C)Oc2ccccc2C(F)(F)F)C1 (stereo unspecified)	-6	0	x
O=C1NC(=S)N/C1=C\c1cc(Br)c(O)c(Br)c1	15	27	9
O=C1C(Cl)=C(N2CCOCC2)C(=O)N1c1ccc(Cl)c(Cl)c1	-2	22	50*
O=C(c1sccc1OC(F)F)N1CCN(CC(F)F)CC1	-9	7	x
CC1(C)OC2OC(C(O)c3cc(O)c4c(c3O)C(=O)c3ccccc3C4=O)C(C)(O)C2O1 (stereo unspecified)	24	106*	x
O=C1c2c(O)ccc(O)c2C(=O)c2c(NCCNCCO)ccc(NCCNCCO)c21	42*!	-5	76*
COCCN(Cc1cc(NC(=O)c2ccccc2Cl)ccc1N(C)C)C(=O)NC(C)(C)C	-1	1	-3
SMILES	hcGAS lum	NPYLR7 ag	mcGAS lum
CCc1nncn1CCNC(=O)N1CCCC(C)CC1 (stereo unspecified)	-6	0	x
CNC[C@H](O)c1ccc(O)c(O)c1	-2	83*	-3
COc1ccc(/C=C2\SC(=S)N(C(CCSC)C(=O)O)C2=O)cc1OC (stereo unspecified)	-8	-2	-3
Nc1nc(Nc2ccccc2)nc2c1ncn2[C@@H]1O[C@H](CO)[C@H](O)C1O (stereo partly specified)	0	0	-6
O=C1C2C3C=CC(CC3)C2C(=O)N1/N=C\c1cc2c(cc1Br)OCO2 (stereo unspecified)	0	4	-3
COC(=O)c1ccccc1NC(=O)Cn1ncn2nc(-c3ccccc3)cc2c1=O	-7	-10	-8
O=C(Nn1c(O)c(C=C2C=Nc3ccccc32)sc1=S)c1ccccc1[N+](=O)[O-]	-5	12	-5
O=C(O)C1(C(=O)O)CCC1.[NH2-].[NH2-].[Pt+2]	0	2	-4
CC(C)COc1ccccc1CN(C)C(=O)c1cn(C)c2ccccc2c1=O	-6	0	x
Nc1ncnc2c1ncn2C1O[C@H](CO)[C@@H](O)[C@@H]1O (stereo partly specified)	-9	-4	-5
O=c1[nH]c(CCl)nc2sc3c(c12)CCN(Cc1ccccc1)C3	1	45*	x
N#CC1C(=N)C(C#N)(C#N)C(c2cccs2)C2CSCC=C12 (stereo unspecified)	-2	17	x
O=c1[nH]c2cc(Cl)c(Br)cc2o1	24	-3	42*
COc1cccc2c1C(=O)c1c(O)c3c(c(O)c1C2=O)C[C@@](O)(C(=O)CO)C[C@@H]3O[C@H]1C[C@H](N)[C@H](O)[C@H](C)O1	58*	-13	x
CC1CCC(C)(NC(=O)NC2CC2)CC1 (stereo unspecified)	3	1	-4
CC(=O)N1CCc2c(sc(NC(=O)Cc3ccccc3)c2-c2nc3ccccc3s2)C1	-5	3	x
CC(C)NC[C@H](O)c1ccc(O)c(O)c1	-7	85*!	-5
CC(C)(C)CC(=O)Nc1ccc(Oc2ccc(CC#N)cc2)nc1	7	-1	x
Cc1ccc(-c2nc(NCCN3CCC(O)CC3)ncc2-c2ccncc2)cc1	-4	6	x
O=C(CCl)Nc1ccc2c(c1)C(=O)c1ccccc1C2=O	2	2	57*
CN1C(=S)N(c2ccc3c(c2)CCC3)C(=O)/C1=C\c1ccncc1	-2	41*	-3
COCCNC(=O)N1CCc2nc(N3CCN(C)CC3)sc2C1	58*	x	-2
CC(C)=CCCC1=CC[C@H](C(=O)O)[C@H](C(=O)O)C1	-4	2	-5
COc1ccc(C(=O)N[C@@H]2CCCCC2NC(=O)C2CCCN(C(=O)CCc3ccccc3)C2)cc1 (stereo partly specified)	-2	x	79*
Cc1cc(O)c(CN2CCN(CCO)CC2)c2c1C(=O)/C(=C/c1cccs1)O2	-4	28	-7
SMILES	hcGAS lum	NPYLR7 ag	mcGAS lum
CN1C(=CC=C(C#N)C#N)C=Cc2ccccc21	10	-6	x
c1ccc(-c2nc3c(c(NC4CCCNC4)n2)CCC3)cc1 (stereo unspecified)	-7	-3	x
O=C(Oc1ccc([N+](=O)[O-])cc1)c1cc(Br)ccc1Cl	-4	7	-6
O=C(C1CCCN1C(=O)NCC(F)(F)F)N1CCSCC1 (stereo unspecified)	-1	-1	x
O=C(O)CCn1c(O)c(C=C2C=Nc3ccccc32)sc1=S	4	46*	-1
Oc1cc(O)c2c(c1)O[C@H](c1cc(O)c(O)c(O)c1)[C@H](O)C2	79*	x	25
